# Source: PubChem BioAssay AID485353 (National Center for Advancing Translational Sciences (NCATS), 2010)
# About 610 (0.18%) of roughly 330,000 compounds were called active. Roughly 2% stayed inconclusive and do not appear here. This excerpt belongs to a sample that is enriched for actives. Values without a mark were called inactive. The call rests on the fitted dose curve.
# Test: qHTS of Yeast-based Assay for SARS-CoV PLP; further: nearly all actives have a fitted effect of over 55% in size; on activity, positive = growth rescue: 0% is about no effect
# Settings: S. cerevisiae expressing SARS-CoV PLpro; Potency: growth rescue; series mostly up to 32.9 µM; activity, positive = growth rescue: at the top concentration
# Potency means the concentration at half of the fitted maximal effect.
Structure (SMILES),"activity, positive = growth rescue [%]",Potency
C/C(=N\NC(=O)c1ccoc1C)c1ccccc1O,-15.6,–
O=S(=O)([N-]c1nc2ccccc2nc1-[n+]1ccc(Cc2ccccc2)cc1)c1ccc(Br)s1,-1.28,–
Cc1cc(C)nc(N/N=C/c2c(CO)cnc(C)c2O)n1,0.145,–
Cc1ccc(C(=O)COC(=O)CCN2C(=O)C3C4CC(C(Br)C4Br)C3C2=O)cc1 (stereo unspecified),–,12.6 µM (active)
CCOc1c(Nc2cccc(Cl)c2)c(=O)c1=O,-0.74,–
O=c1c(Cl)c(NCc2ccc(F)cc2Cl)cnn1C12CC3CC(CC(C3)C1)C2,-19.4,–
CC(=O)N1N=C(c2ccncc2)OC1(Cc1ccccc1)Cc1ccccc1,0.466,–
O=C(NN1C(=O)C2CCCCC2C1=O)c1ccco1 (stereo unspecified),1.51,–
Cn1c(SCC(=O)NC2CCCCC2)nnc1-c1cc2ccccc2o1,–,10 µM (active)
CC(NC(=S)Nc1ccccc1)C1COc2ccccc2O1 (stereo unspecified),–,10 µM (active)
COc1ccc(C2N=C(N)N=C(N)N2c2ccccc2)cc1OC (stereo unspecified),14.8,–
O=C(NCCCCCCCCCNC(=O)C(F)(F)F)C(F)(F)F,-1.93,–
CC1(C)Cc2nc3sc4c(SCC(=O)NC(c5ccccc5)c5ccccc5)ncnc4c3cc2CO1,0.705,–
CC(=O)NC(c1cccs1)c1cc(Br)c2cccnc2c1O (stereo unspecified),-0.691,–
CC1CC(C)CN(C/C=C/c2ccccc2[N+](=O)[O-])C1 (stereo unspecified),1.94,–
Cc1nc(-c2ccc(Cl)cc2)sc1C(=O)CBr,-22,–

Structure (SMILES),"activity, positive = growth rescue [%]",Potency
COc1ccc(NC(=O)Cn2cc(C(=O)c3ccncc3)c(=O)c3cc(C)ccc32)cc1Cl,-4.91,–
c1ccc2cc3c(NCCN4CCOCC4)ccnc3cc2c1,-6.02,–
Nc1nonc1-n1nnc(C(=O)N/N=C/c2c[nH]c3ccccc23)c1-c1ccccc1,2.38,–
O=C(NN1C(=O)C2C(C1=O)C1C=CC2C12CC2)c1ccccc1Cl (stereo unspecified),0.328,–
CCC1CCCCN1C(=O)CSc1nc2c(c(=O)n1C)SC(C)C2 (stereo unspecified),-2.93,–
CCOc1cccc(-c2nnc(SCC(=O)NC3CC3)n2C)c1,-1.58,–
Fc1ccc(CNCc2ccc(Br)cc2)cc1,-2.89,–
Nc1ccc(Nc2cc(O)c3ncccc3c2)cc1,4.05,–
O=c1oc2ccccc2cc1-c1cn(-c2ccccc2)c(=S)[nH]1,-4.67,–
O=C(N/N=C/c1cc([N+](=O)[O-])ccc1O)/C(=C\c1cccs1)NC(=O)c1ccccc1,–,3.98 µM (active)
Cc1ccc(-n2[nH]c(C)c(/C=N/NC(=O)c3cccc([N+](=O)[O-])c3)c2=O)cc1C,–,1.26 µM (active)
Cc1ccc(S(=O)(=O)N2[C@@H](c3cccc(Cl)c3)C(C(=O)O)=CC[C@H]2c2ccc(Cl)c(Cl)c2)cc1,-2.2,–
O=C(CSc1ncnc2c1cnn2CCc1ccccc1)Nc1ccc(F)cc1,-3.59,–
CC1(C)C2CCC1(CS(=O)(=O)NCCc1c[nH]c3ccccc13)C(=O)C2 (stereo unspecified),0.0459,–
CC1(C(=O)OCC(=O)Nc2ncc(Cl)cc2Cl)CC1(Cl)Cl (stereo unspecified),-3.29,–
